Assay [1] can be described thus: qHTS assay to identify small molecule antagonists of the estrogen receptor alpha (ER-alpha) signaling pathway using the BG1 cell line in the presence of 0.1 nM 17-beta-estradiol - cell viability counter screen (AID 1259241). Further: nearly all actives have a fitted effect of over 40% in size. Further: potency means the concentration at half of the fitted maximal effect. The essentials:
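VM7Luc4E2 cells (endogenous ER-alpha, 4×ERE-luciferase), hormone-starved 5 days in charcoal-stripped FBS, were treated with compounds plus 0.1 nM 17beta-estradiol for 22 hr at 37C; viability read in same wells as CellTiter-Fluor live-cell protease fluorescence.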
On the technique in general: qHTS replaces the single test concentration by a dilution series.

The nature of assay [2]: qHTS assay to identify small molecule antagonists of the androgen receptor (AR) signaling pathway using the MDA cell line in the presence of 0.5 nM R1881 - cell viability counter screen (AID 1259242). Further: on the % scale 0 is the no-effect control and ±100 the full control effect; nearly all actives have a fitted effect of over 45% in size. The essentials: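 Viability of MDA-kb2 cells was multiplexed with the luciferase AR readout; after 16 hr with compounds and R1881 at 0.5 nM final, CellTiter-Fluor fluorescence was recorded.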

Assay [3] is described as follows: qHTS assay to identify small molecule HDAC inhibitors (AID 1259364). Further: potency means the concentration at half of the fitted maximal effect.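 Further: wild-type HCT-116 cells with endogenous class I/II HDAC activity; nearly all actives have a fitted effect of over 45% in size.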 The essentials:
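Read-out: luminescence of HDAC-Glo I/II reagent, 30 min RT, reflecting class I/II deacetylase activity in whole HCT-116 cells pre-exposed 2 h to DMSO-dissolved compounds.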

A short description of assay [4]: qHTS assay to identify small molecule HDAC inhibitors - cell viability counter screen (AID 1259365). Further: nearly all actives have a fitted effect of over 50% in size. Further: potency means the concentration at half of the fitted maximal effect. The essentials:
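Wild-type HCT-116 cells were seeded at 1,500 per well, incubated overnight at 37 C, then exposed to compounds in DMSO for 2hr. Viability was read by CellTiter-Glo luminescence after 30min at room temperature.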

A short description of assay [5]: qHTS assay to identify small molecule agonists of the sonic hedgehog signaling (Shh) pathway - cell viability counter screen (AID 1259366). Further: nearly all actives have a fitted effect of over 50% in size. Further: potency means the concentration at half of the fitted maximal effect. The essentials:
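NIH/3T3-derived 3T3 Gli1-Luc cells (stable Gli1-responsive firefly luciferase reporter) were seeded, rested 4 hr at 37 C/5% CO2, then exposed to compounds in DMSO for 24 hr; viability was read by CellTiter-Fluor fluorescence in the same wells.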

The nature of assay [6]: qHTS assay to identify small molecule antagonists of the sonic hedgehog signaling (Shh) pathway - cell viability counter screen (AID 1259367). Further: nearly all actives have a fitted effect of over 55% in size. Further: potency means the concentration at half of the fitted maximal effect. The essentials:
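Using CellTiter-Fluor, viability of Gli1-Luc reporter 3T3 cells is read by fluorescence in the wells used for the Shh luciferase assay. Treatment lasts 23 hr with conditioned medium, then reagent 1 hr at 37C.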

Assay [7] can be described thus: qHTS assay to identify small molecule agonists of the sonic hedgehog signaling (Shh) pathway (AID 1259368; calls by dose curve; further: series mostly up to about 92 µM; on the % scale 0 is the no-effect control and ±100 the full control effect; nearly all actives have a fitted effect of over 15% in size). The essentials:
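A Gli1 transcriptional response element controlled firefly luciferase in 3T3Gli1-Luc cells. Compounds and a positive control were added 4 hr after plating, and cells were incubated a further 24 hr at 37 C before luminescence detection.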

Assay [8] is described as follows: qHTS assay to identify small molecule phospholipidosis (PLD) inducers (AID 1259344; active means well fitted curve in the direction sought with a large enough effect; an effect the other way counts as inactive or inconclusive; further: on the % scale 0 is the no-effect control and ±100 the full control effect). The essentials: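 Fluorescent phospholipid staining (LipidTOX Red) measured by automated microscopy in fixed HepG2 cells after 24 h treatment; nuclei counterstained with Hoechst 33342; amiodarone as reference inducer.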
For assay [9], the target named is Estrogen receptor (Homo sapiens) (UniProt P03372). The experiment in a line: qHTS assay to identify small molecule antagonists of the estrogen receptor alpha (ER-alpha) signaling pathway using the BG1 cell line in the presence of 0.1 nM 17-beta-estradiol (AID 1259244). Further: nearly all actives have a fitted effect of over 50% in size. Further: potency means the concentration at half of the fitted maximal effect. The essentials: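 Estradiol at 0.1 nM (final) stimulates the endogenous ER-alpha of VM7Luc4E2 cells carrying an ERE-driven luciferase; compounds are co-incubated 22 h at 37C and luciferase output quantified by luminescence.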

Assay [10] has as its target Androgen receptor (Homo sapiens) (UniProt P10275). Put plainly: qHTS assay to identify small molecule antagonists of the androgen receptor (AR) signaling pathway using the MDA cell line in the presence of 0.5 nM R1881 (AID 1259243). Further: potency means the concentration at half of the fitted maximal effect; nearly all actives have a fitted effect of over 50% in size. The essentials:
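Reporter cells cultured without CO2 receive test chemicals, then 0.5 nM R1881 final; after 16 hr at 37C, ONE-Glo is added and light output recorded.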

“And” between values parts separate entries of the source, which are not always exact repeats. Equal entries are not always repeated. Results filed as inconclusive are left out. The source made the active and inactive calls. Unless noted, the call rests on the fitted dose curve; in most records, active means well fitted curve in the direction sought with a large enough effect in the repeat runs; inconclusive means weak or mixed curves; inactive means no such curve, though single readings can be large; an effect the other way counts as inactive or inconclusive.

Estrogen receptor (Homo sapiens), sequence (P03372 whole entry, looked up): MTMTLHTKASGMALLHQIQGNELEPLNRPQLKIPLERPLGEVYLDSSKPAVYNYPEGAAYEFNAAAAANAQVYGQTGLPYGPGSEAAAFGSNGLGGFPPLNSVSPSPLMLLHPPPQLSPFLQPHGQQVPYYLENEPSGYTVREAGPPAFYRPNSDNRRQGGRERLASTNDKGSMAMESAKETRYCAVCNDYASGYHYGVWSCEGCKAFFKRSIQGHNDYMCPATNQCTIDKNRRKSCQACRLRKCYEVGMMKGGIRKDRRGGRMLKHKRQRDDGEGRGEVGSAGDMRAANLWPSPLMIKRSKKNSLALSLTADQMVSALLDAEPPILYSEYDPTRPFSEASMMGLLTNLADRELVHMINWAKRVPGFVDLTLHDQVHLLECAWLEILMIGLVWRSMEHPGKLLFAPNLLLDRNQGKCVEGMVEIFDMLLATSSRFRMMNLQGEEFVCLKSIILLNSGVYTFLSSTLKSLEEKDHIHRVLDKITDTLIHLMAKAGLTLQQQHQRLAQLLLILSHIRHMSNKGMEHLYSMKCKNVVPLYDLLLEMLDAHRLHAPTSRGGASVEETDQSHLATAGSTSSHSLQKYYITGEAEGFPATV
Androgen receptor (Homo sapiens), sequence (P10275 whole entry, looked up): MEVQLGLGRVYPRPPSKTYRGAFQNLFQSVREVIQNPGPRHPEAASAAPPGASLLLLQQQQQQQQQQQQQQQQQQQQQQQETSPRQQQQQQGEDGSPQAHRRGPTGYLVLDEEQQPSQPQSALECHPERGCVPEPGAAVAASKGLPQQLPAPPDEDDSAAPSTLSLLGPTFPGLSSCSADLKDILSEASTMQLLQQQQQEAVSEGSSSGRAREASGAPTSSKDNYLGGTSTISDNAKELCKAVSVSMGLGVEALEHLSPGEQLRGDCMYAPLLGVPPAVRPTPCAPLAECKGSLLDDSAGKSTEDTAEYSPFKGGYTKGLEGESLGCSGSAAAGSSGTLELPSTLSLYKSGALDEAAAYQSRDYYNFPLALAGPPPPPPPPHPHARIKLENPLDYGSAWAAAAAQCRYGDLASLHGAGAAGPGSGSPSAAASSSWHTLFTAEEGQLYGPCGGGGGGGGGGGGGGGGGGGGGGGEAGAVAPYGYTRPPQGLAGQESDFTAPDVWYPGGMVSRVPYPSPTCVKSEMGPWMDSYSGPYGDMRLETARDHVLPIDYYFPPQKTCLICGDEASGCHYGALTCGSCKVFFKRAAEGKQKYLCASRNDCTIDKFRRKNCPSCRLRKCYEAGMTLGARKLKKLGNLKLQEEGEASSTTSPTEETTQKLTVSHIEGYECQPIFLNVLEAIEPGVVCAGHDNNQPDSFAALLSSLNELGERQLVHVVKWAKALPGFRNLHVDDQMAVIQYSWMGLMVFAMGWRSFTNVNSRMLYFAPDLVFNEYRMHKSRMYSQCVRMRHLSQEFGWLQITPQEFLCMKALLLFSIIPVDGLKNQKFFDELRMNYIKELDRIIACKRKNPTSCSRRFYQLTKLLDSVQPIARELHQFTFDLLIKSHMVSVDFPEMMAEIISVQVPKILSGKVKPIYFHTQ

Turning to `Oc1ccccc1Br`, the Potency result in [1], in assay [2], in [3], in assay [4], in assay [5] and in assay [6] was “inactive” in each case.

`COC(=O)N(C(=O)N1COC2(C(=O)OC)Cc3cc(Cl)ccc3C2=N1)c1ccc(OC(F)(F)F)cc1` (stereo not given): the Potency result in [1], in assay [2], in assay [3], in [4], in assay [5] and in assay [6] was “inactive” each time. Besides, the Potency result in [7] was “inactive”.

`CC(=O)[O-].[Tl+]`: the Potency result in assay [1], in assay [2], in [3], in assay [4], in assay [5] and in [6] was “inactive” each time. In addition, the Potency result in [7] is “inactive”.

`O=C(O)C1C2CCC(O2)C1C(=O)O` (stereo not given): the Potency entry in assay [1], in assay [2], in [3], in assay [4] and in assay [7] was “inactive” in each case. The Potency in [5] is 19.6 µM (active) and 11.2 µM (active); in [6], 31 µM (active).

Consider `CCCN(CC)CC1COC2(CCC(C(C)(C)C)CC2)O1` (stereo not given), for which the Potency result in assay [1], in assay [2], in [3], in assay [4], in assay [5] and in [6] was “inactive” throughout. For the same compound, the Potency entry in assay [7] was “inactive”.

On to `Clc1ccc(-c2ccccc2)cc1`, for which the Potency result in [1], in assay [2], in assay [3], in assay [4], in assay [5] and in assay [6] was “inactive” throughout. In addition, the Potency result in assay [7] was “inactive”.

With `CCCCCCCCCCCCBr`, the Potency result in [1], in assay [2], in [3], in [4], in assay [5] and in assay [6] was “inactive” throughout. Moreover, in assay [7], the Potency result was “inactive”.

Turning to `Cl/C=C\CCl`, the Potency result in [1], in assay [2], in assay [3], in [4], in assay [5] and in assay [6] was “inactive” in each case. The Potency entry in assay [7] is “inactive”.

As to `COCC(=O)N(c1c(C)cccc1C)[C@H](C)C(=O)OC`, the Potency result in assay [1], in assay [2], in [3], in assay [4], in [5] and in assay [6] was “inactive” throughout.

For `O=C(CBr)c1ccc(O)cc1`, the Potency result in [1], in [2], in assay [3], in [4], in assay [5] and in [6] was “inactive” each time. In [7], the Potency entry is “inactive”.

With `[Cd+2].[Cl-].[Cl-]`, the Potency result in assay [1], in assay [2], in assay [3], in [4] and in [7] was “inactive” in each case. Further, the Potency in assay [5] was 4.9 µM (active) and 10.9 µM (active); in assay [6] it was 3.89 µM (active) and 9.69 µM (active).

Turning to `CC1(C)[C@H](C(=O)O[C@H](C#N)c2cccc(Oc3ccccc3)c2)[C@@H]1/C=C(\Cl)C(F)(F)F`, the Potency entry in [1], in [2], in [3], in assay [4], in assay [5] and in assay [6] was “inactive” in each case. Besides, the Potency entry in assay [7] was “inactive”.

`ClC(Cl)=C(Cl)Cl`: the Potency result in assay [1], in assay [2], in assay [3], in [4], in assay [5] and in assay [6] was “inactive” throughout. Moreover, the Potency entry in [7] was “inactive”.

Take `N#CNC#N`: the Potency entry in assay [1], in assay [2], in [3], in [4], in assay [5] and in assay [6] was “inactive” each time. The Potency entry in [7] is “inactive”.

For `CC1CCC(C(C)C)C(OC(=O)c2ccccc2N)C1` (stereo not given), the Potency entry in assay [1], in [8], in [3], in [6] and in [7] was “inactive” each time.

On to `C=CC(=O)OCCCCOC(=O)C=C`, for which the Potency result in assay [1], in assay [9], in [3] and in [7] was “inactive” throughout. The Potency in assay [5] is 61.1 µM (active).

Take `CCN`: the Potency entry in [1], in [2], in [3], in [4], in assay [5] and in assay [6] was “inactive” in each case. In addition, in [7], the Potency entry was “inactive”.

Take `CCOP(=S)(OCC)SCS(=O)(=O)C(C)(C)C`: the Potency entry in assay [1], in [2], in [3], in assay [4] and in assay [7] was “inactive” each time.

Consider `[Hg+2].[I-].[I-]`, for which the Potency in [1] was 30.6 µM (active); in assay [3], 24.3 µM (active); in assay [4], 61.1 µM (active); in assay [5], 2.43 µM (active); in assay [6], 4.33 µM (active). For the same compound, the Potency result in [7] is “inactive”.

In the case of `CCCCN(CCCC)C(=S)[S-].CCCCN(CCCC)C(=S)[S-].[Zn+2]`, the Potency in [1] was 17.2 µM (active); in [9], 13.7 µM (active); in [5] it was 5.44 µM (active); in assay [6], 6.85 µM (active). In addition, the Potency result in assay [3], in [4] and in assay [7] was “inactive” in each case.

Consider `Oc1c(Cl)c(Cl)cc(Cl)c1Cl`, for which the Potency result in [1], in assay [4], in [5], in assay [6] and in assay [7] was “inactive” throughout. Further, in [10], the Potency is 66.7 µM (active).

For `O=C(CCl)C(Cl)Cl`, the Potency result in assay [1], in assay [9], in assay [3], in [4] and in assay [7] was “inactive” throughout. In addition, the Potency in [5] and in [6] was 17.4 µM (active) each time.

Regarding `COc1cccc(C(=O)CCN[C@@H](C)[C@H](O)c2ccccc2)c1`, the Potency result in [1], in assay [3], in assay [4] and in assay [7] was “inactive” throughout. Besides, the Potency in [10] was 29.8 µM (active).

For the compound `CCOP(=S)(OCC)OC(Cl)C(Cl)(Cl)Cl` (stereo not given), the Potency entry in [1], in assay [2], in assay [3], in assay [4], in [5] and in [6] was “inactive” throughout. Further, in assay [7], the Potency result was “inactive”.

Take `[Cl][Sb]([Cl])[Cl]`: in [1], the Potency is 27.3 µM (active). Besides, the Potency result in [3], in [4] and in assay [7] was “inactive” in each case.

Regarding `CC(C)C1CCC(Cc2ccc(Cl)cc2)C1(O)Cn1cncn1` (stereo not given), the Potency entry in assay [1], in [3], in assay [4] and in assay [7] was “inactive” each time. Moreover, the results for the Potency in [9], in [5] and in assay [6] were 48.1 µM (active), 48.1 µM (active) and 53.9 µM (active), respectively.

Consider `O=C(O)c1cc[c]([Hg][Cl])cc1`, for which the Potency entry in [1], in assay [4] and in assay [7] was “inactive” each time. The Potency in [3] is 30.6 µM (active); in assay [5] it was 27.3 µM (active); in [6] it was 43.3 µM (active).

Regarding `Clc1ccc(CO/N=C(\Cn2ccnc2)c2ccc(Cl)cc2Cl)c(Cl)c1`, the Potency entry in [1], in assay [8], in [3], in [4] and in [7] was “inactive” throughout.

Take `S=C(SSC(=S)N1CCCCC1)N1CCCCC1`: the Potency result in [1], in assay [3], in assay [4] and in assay [7] was “inactive” throughout. Besides, in [8], the PLD induction is -4.77% [at 0.0123 µM] (inactive). The Potency in [5] was 2.66 µM (active); in assay [6], 5.96 µM (active).
